Assay results taken from PubChem BioAssay (NCATS).
Inconclusive results are not listed. The list shows a part of the results. Active and inactive are the calls of the source. Calls follow the shape of the dose curve; as a rule, active = well fitted curve in the direction sought with a large enough effect; inconclusive = small, poorly fitted or top-dose-only effect, or another doubt; inactive = no such curve, though single readings can be large; an effect the other way counts as inactive or inconclusive.

Legend:
[1] = Cellular Toxicity (caspase-3) HepG2 (AID 654);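 also: cells exposed to compound for 16 hours before reading; 0% = DMSO alone and 100% = caspase signal from 100 µM tamoxifen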
Method in brief: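 Caspase 3/7 activation is measured as a luminescence increase (aminoluciferin substrate) after 16 h compound exposure of human hepatocarcinoma HepG2 cells. AC50 values are Hill fits, scaled between DMSO baseline and 100 uM tamoxifen stimulation.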

[2] = Cellular Toxicity (caspase-3) Jurkat (AID 655); details: Jurkat caspase-3 activation, luminescence, DMSO = 0%, tamoxifen = 100%; at 92.2 µM (top of the series);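 also: cells exposed to compound for 16 h at 37 °C before reading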
Method in brief: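 Caspase 3/7 activation is scored as increased luminescence in Jurkat cells cultured with compound for 16 hours in complete medium. AC50 values come from Hill fits of qHTS concentration-response data normalized to DMSO and 100 uM tamoxifen controls.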

[3] = Cellular Toxicity (caspase-3) SHSY5Y (AID 657);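 also: cells exposed to compound for 16 hours at 37 °C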
Method in brief: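 Cells plated and incubated 5 h at 37 °C, dosed over a concentration range, incubated 16 h, then given Caspase-Glo 3/7 reagent for 1 h at room temperature before luminescence reading. Staurosporine (10 uM) defined full stimulation.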

[4] = Cellular Toxicity (caspase-3) MRC-5 (AID 659);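 also: cells exposed to compound for 16 h at 37 °C; 0% = DMSO basal and 100% = 10 µM staurosporine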
Method in brief: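 MRC-5 fibroblasts, 1500/well; 16 h cpd, 37 °C; Caspase-Glo 3/7, 1 h RT; lumi read. Norm: DMSO = 0%, 10 uM staurosporine = 100%. Hill-fit AC50 from qHTS conc-response.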

[5] = Cellular Toxicity (caspase-3) Mesangial (AID 660);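 also: combined caspase 3 and 7 activity read by Caspase-Glo luminescence; cells exposed to compound for 16 h before the caspase read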
Method in brief: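 Caspase 3/7 activation measured by Caspase-Glo 3/7 luminescence (20 min, room temperature) following 16 h exposure of mesangial cells (1000/well); AC50 from Hill-equation fit, normalized to DMSO and 100 uM tamoxifen.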

[6] = Cellular Toxicity (caspase-3) Hek293 (AID 664);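 also: cells exposed to compound for 16 h at 37 °C before readout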
Method in brief: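 Concentration-response qHTS: caspase 3/7 activation measured by luminescent aminoluciferin substrate cleavage after 16 h compound exposure of Hek 293 cells. AC50 from Hill equation, with DMSO as basal and 100 uM tamoxifen as 100%.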

[7] = Cell Viability - LYMP2-001 (AID 921); also: potency is read from the fitted curve at half-maximal effect; nearly all actives have a fitted effect of over 70% in size
Method in brief: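 qHTS, 1536-well; lymphoblastoid cells, 24 hr compound, 37 C; ATP by CellTiter-Glo, 30 min RT; luminescence; Hill-fit AC50.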

[8] = MultiTox-Fluor Cytotoxicity Assay - LYMP1-001 - Live Cells (AID 947); also: potency is read from the fitted curve at half-maximal effect
[9] = Cell Viability - LYMP2-009 (AID 968); also: potency is read from the fitted curve at half-maximal effect; nearly all actives have a fitted effect of over 55% in size
[10] = Cell Viability - LYMP2-013 (AID 970); also: potency is read from the fitted curve at half-maximal effect; nearly all actives have a fitted effect of over 55% in size
Method in brief: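 qHTS cytotoxicity: ATP-dependent luminescence (CellTiter-Glo, 30 min room temperature) read after 24 h compound exposure at 37 C of 2500 LYMP2-013 lymphoblastoid cells per well. Concentration-response fitted with Hill equation to give AC50.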

[11] = Cell Viability - LYMP2-006 (AID 978);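 also: potency is read from the fitted curve at half-maximal effect; cells exposed to compound for 24 hours; nearly all actives have a fitted effect of over 60% in size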
Method in brief: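 Concentration-dependent loss of intracellular ATP in a human lymphoblastoid line after 24 hr treatment at 37 C was measured by CellTiter-Glo luminescence, with AC50 values obtained from standard Hill-equation modelling.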

[12] = Cell Viability - LYMP2-007 (AID 979);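 also: potency is read from the fitted curve at half-maximal effect; cells exposed to compound for 24 h before reading; nearly all actives have a fitted effect of over 60% in size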
Method in brief: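 AC50 values come from Hill-equation fits of luminescent intracellular ATP (CellTiter-Glo, 30 min, room temperature) following 24 h compound exposure at 37 C. Cells: LYMP2-007 lymphoblastoid line, 2500 per well, in complete culture medium.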

[13] = qHTS screen for small molecules that inhibit ELG1-dependent DNA repair: Hit Confirmation with 5FU Viability (AID 624250); details: cell viability with 5-FU;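 also: potency is read from the fitted curve at half-maximal effect; viability measured 16 h after compound addition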
Method in brief: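 Cell line was HEK293T bearing an ELG1-luciferase reporter. Compound and 5-fluorouridine (10 µM final) were introduced about 5 h post-plating, with cell viability then determined by CellTiter-Glo luminescence at 16 h.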

[14] = molecular target: Luciferin 4-monooxygenase (Photinus pyralis) (UniProt P08659); test: qHTS screen for small molecules that inhibit ELG1-dependent DNA repair: Hit Confirmation in Biochemical Luciferin Assay (AID 624253); also: % is scaled to controls: 0 for no effect and ±100 for the full control effect
Method in brief: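 Luminescence from purified firefly luciferase acting on its substrate reagent, with compounds pinned in before the enzyme, read by CCD imager; flags direct luciferase inhibitors.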

O=C1C(Cl)=C(Cl)C(=O)C(Cl)=C1Cl
inactive: outcome [1] | caspase-3 activation [2] -9.68% | outcome [3] | outcome [4] | outcome [5] | outcome [6]
active: Potency [7] 12.6 µM | Potency [8] 39.8 µM | Potency [9] 20 µM | Potency [10] 31.6 µM | Potency [11] 31.6 µM | Potency [12] 15.8 µM

COC1CC(OC2CC[C@@]3(C=O)C4CC[C@]5(C)C(C6=CC(=O)OC6)CC[C@@]5(O)C4CC[C@]3(O)C2)OC(C)C1O (some centres undefined)
active: Potency [13] 0.706 µM
inactive: outcome [14]
